Measured values published in the supplement of paper PMC9897528.

These molecules were tested on Scedosporium aurantiacum CBS 136046 (assay: growth inhibition relative to DMSO control (OD600); higher = more antifungal activity, active = 80 or more; extreme values may be limits of the assay). Details: 5 µM; 72 h; 37 °C.
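Note: conidia screened in RPMI 1640 medium under 5% CO2, growth read by spectrophotometer, medium with 0.5% DMSO serving as the untreated reference.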

| SMILES | growth inhibition |
| --- | --- |
| O=C(Nc1ccc(Cl)c(C(F)(F)F)c1)C(CCCl)C(=O)Nc1ccc(Cl)c(C(F)(F)F)c1 | 0% (inactive) |
| O=C(/C=C\n1cnc(-c2cc(C(F)(F)F)cc(C(F)(F)F)c2)n1)NNc1ccccn1 | 24.4% (inactive) |
| NS(=O)(=O)c1ccc(NC(=O)NC(c2ccccc2)c2ccccc2)cc1 | 25.6% (inactive) |
| CCCCCCCc1[nH]c2ccccc2c(=O)c1O | 8.25% (inactive) |
| O=C(O)c1ccc(-c2ccc(O[C@H]3O[C@H](CO)[C@@H](O)[C@H](O)[C@@H]3O)cc2)cc1 | 10.9% (inactive) |
| Cc1cc(O)c2c(c1)C(=O)c1c(I)c(O)c(I)c(O)c1C2=O | 2.05% (inactive) |
| Cc1cc(NS(=O)(=O)c2ccc(-c3ccc(F)cc3F)cc2)no1 | 11.5% (inactive) |
| CCc1c(O)nc2ccc(F)cc2c1OCC1CCC1 | 23.8% (inactive) |
| COc1ccc(-n2cnc3cc(NCc4ccco4)ccc32)cc1 | 9.11% (inactive) |
| Cc1cc(-c2ccccc2)c(C(=O)C(=O)Nc2ccc(N3CCN(c4ncc(F)cn4)CC3)cc2)n1C | 81.8% (active) |
| Cc1cc(Nc2ccc(F)cc2)nc(SCc2nc3ccccc3[nH]2)n1 | 0% (inactive) |
| C=CCN(C(=O)OCc1ccc([N+](=O)[O-])cc1)C1CCN(CC[C@](C)(CN(C)S(=O)(=O)c2ccccc2)c2ccccc2)CC1 | 34.9% (inactive) |
| CCCCCCC1c2ccc(O)cc2Oc2cc(O)ccc21 | 4.47% (inactive) |
| C=C(C)n1c(=O)n(Cc2ccccc2C)c2ccccc21 | 21.5% (inactive) |
| CC(=N)N1CC[C@H](SC2=C(C(=O)O)N3C(=O)[C@@H]([C@@H](C)O)[C@H]3C2)C1 | 5.55% (inactive) |
